# High-throughput results from PubChem.
# Only some compounds are listed: those with a hit (about 2.3% of all), similar ones and a draw of the others.
# A549 tox-1 – kills or reduces viability of A549 cells in Nrf2 counter-screen | Potency, µM (titrated, usually from 46 µM), hits mostly inhibitors | AID 504648 | hit rate 0.16% among 390,000 | A549 ARE-Fluc cells, CellTiter-Fluor viability, 18-24 h
#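 Cytotoxicity counterscreen: CellTiter-Fluor fluorescence was measured in A549 ARE_Fluc cells after 18-24 h of compound exposure in a concentration series. The subsequent BugLite luminescent read reports ARE-luciferase activity.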
# IL-2 act – activates IL-2 in a cell-based reporter assay; IL-2 activation reporter assay, cell-based qHTS; stimulated with anti-CD3/CD4/CD28 beads; in transgenic mouse T cells; activation, % (series mostly up to about 46 µM); hit rate 0.065% among 360,000; AID 652025; in the data active means activation above about 50%; inconclusive means mostly about 30% to 49%
#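 Readout: EGFP and DsRed signals by fluorescent plate cytometry. Unstimulated transgenic mouse T cells received compound 60 min before antibody-bead stimulation, then incubated 18 h at 37 degrees C.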
# Nrf2 activator – Nrf2 pathway activation. AREc32 ARE-luciferase reporter (MCF7-derived line), luminescence, 24 h. Potency, µM (titrated, usually from 46.1 µM), hits mostly activators. hit rate 0.31% among 410,000. AID 624171; further: nearly all actives have a fitted effect of over 65% in size
#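 ARE-driven firefly luciferase activity in AREc32 cells measured after a 24 hr compound exposure at 37 deg C, using Steady-Glo reagent and a 30 min room-temperature hold.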
# Nrf2 inh – inhibitors of Nrf2 signaling | hit rate 2.1% among 360,000 | A549 ARE-Fluc reporter, luciferase luminescence, 18-24 h | Potency, µM (titrated, usually from 46 µM), most hits filed as inhibitors; further: nearly all actives have a fitted effect of over 60% in size
#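 Two sequential reads on A549 ARE_Fluc cells exposed to compound for 18-24 h: a CellTiter-Fluor fluorescence read for viability, then a luciferase luminescence read for Nrf2/ARE activity.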
# FLuc counter 3 – firefly luciferase inhibition, Nrf2 hit validation; shares compounds with Nrf2 inh; purified firefly luciferase, luminescence inhibition; Potency, µM (series often up to 57.5 µM), actives largely listed as inhibitors; hit rate 4% among 1,400; further: nearly all actives have a fitted effect of over 65% in size
# Target sequence (P08659 whole entry, looked up): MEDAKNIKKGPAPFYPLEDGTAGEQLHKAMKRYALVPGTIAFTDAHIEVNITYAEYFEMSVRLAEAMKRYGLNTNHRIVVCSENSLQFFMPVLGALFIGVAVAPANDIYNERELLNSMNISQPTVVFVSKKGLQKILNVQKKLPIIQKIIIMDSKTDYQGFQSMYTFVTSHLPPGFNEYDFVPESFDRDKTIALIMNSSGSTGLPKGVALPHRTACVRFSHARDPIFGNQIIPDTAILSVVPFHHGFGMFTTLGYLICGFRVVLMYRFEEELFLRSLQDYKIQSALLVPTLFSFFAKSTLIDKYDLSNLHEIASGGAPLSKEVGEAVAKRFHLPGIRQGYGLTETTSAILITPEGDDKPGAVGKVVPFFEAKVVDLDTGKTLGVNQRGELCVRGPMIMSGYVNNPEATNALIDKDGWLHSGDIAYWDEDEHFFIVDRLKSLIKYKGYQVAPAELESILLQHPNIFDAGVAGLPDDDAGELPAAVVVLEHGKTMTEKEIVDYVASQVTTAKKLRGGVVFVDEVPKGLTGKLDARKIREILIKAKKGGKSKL
# A549 tox-2 – toxic to A549 ARE-Fluc cells in Nrf2 counterscreen; AID 720523; Potency, µM (series often up to 46.1 µM), actives largely listed as inhibitors; shares compounds with Nrf2 inh; hit rate 2% among 1,400; A549 ARE-Fluc cells, cytotoxicity counterscreen;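 further: cells exposed to compounds for 18 to 24 hours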
# Nrf2 ARE inh – reduces Nrf2 ARE reporter signal in A549 cells; Potency, µM (doses to about 46.1 µM), hits mostly inhibitors; shares compounds with Nrf2 inh; A549 ARE-firefly luciferase reporter, luminescence; hit rate 74% among 1,400; AID 720524; further: nearly all actives have a fitted effect of over 65% in size
# Numbers stand for hits; 0 = inactive; ? = inconclusive; - = no result given; [ ] = remark or other dose. Unless noted, the call rests on the fitted dose curve; in most records, active means well fitted curve in the direction sought with a large enough effect; inconclusive means small, poorly fitted or top-dose-only effect, or another doubt; inactive means no such curve, though single readings can be large; an effect the other way counts as inactive or inconclusive.
SMILES,A549 tox-1,IL-2 act,Nrf2 activator,Nrf2 inh,FLuc counter 3,A549 tox-2,Nrf2 ARE inh
O=C(Nc1ccncc1)c1cccc(S(=O)(=O)N2CCc3ccccc32)c1,0,0,0,8.2µM,0,0,7.3µM
CC1(C)O[C@H]2[C@@H](O1)[C@@H](C(=O)Nc1ccccc1C(F)(F)F)O[C@@H]1OC(C)(C)O[C@@H]12,0,-,0,0,-,-,-
C[C@H]1[C@H](C)CC[C@]2(C(=O)O)CC[C@]3(C)C(=CC[C@@H]4[C@@]5(C)C[C@@H](O)[C@H](O)C(C)(C)[C@@H]5CC[C@]43C)[C@H]12,?,0,0,?,-,-,-
O=C(Cn1cc(S(=O)(=O)Cc2cccc(Cl)c2)c2ccccc21)NCCc1ccccc1,0,-,0,0,-,-,-
Cc1cc(/C=C(\C#N)C(=O)Nc2ccc(Cl)cc2)c(C)n1-c1ccc(N2CCOCC2)c([N+](=O)[O-])c1,0,0,0,5.2µM,0,0,4.6µM
Cc1ccc(CCNc2ncnc3onc(C)c23)cc1,0,-,0,9.2µM,?,0,5.8µM
CC(=O)c1c(C)[nH]c(C(=O)OCC(=O)Nc2ccc([N+](=O)[O-])cc2Cl)c1C,0,0,0,0,-,-,-
CCOC(=O)c1sc(NC(=O)c2cccc(S(=O)(=O)N3CCc4ccccc43)c2)c(C#N)c1C,?,0,0,5.8µM,0,?,2.9µM
Cn1c(SCC(=O)N/N=C/c2ccco2)nc2ccccc21,0,0,0,?,-,-,-
CC(C)CCn1c(=O)c2sccc2n2c(CCCC(=O)Nc3ccc(C(C)C)cc3)nnc12,0,-,0,0,-,-,-
COc1ccc(-n2c(-c3ccccc3)c[n+]3c2CCC3)cc1,0,0,0,9.2µM,0,0,6.5µM
O=C(N/N=C/c1ccc([N+](=O)[O-])s1)c1ccccc1Br,?,0,0,9.2µM,?,0,5.8µM
CCc1ccc(NC(=O)CSc2nnc(-c3nonc3NC(C)=O)n2-c2ccccc2)cc1,0,-,0,0,-,-,-
CC(C)NC(=O)C1CCN(C(=O)c2cc3sccc3n2Cc2ccc(Cl)cc2)CC1,0,-,0,5.8µM,0,?,4.1µM
COc1ccc(CNc2ncnc3onc(C)c23)cc1,0,-,0,4.1µM,0,0,?
CCn1ncc(/C=C/C(=O)Nc2c(C)nn(Cc3ccc(Cl)cc3Cl)c2C)c1C,?,0,0,5.8µM,0,0,-
CC(C)(C)c1ccc(-n2ncc3c2CCCC3NC(=O)c2ccncc2)cc1 (stereo not given),0,0,0,2.6µM,?,0,8.2µM
COc1ccc(CC(=O)Nc2cccc(SC)c2)cc1OC,0,0,0,2.9µM,0,0,8.2µM
CCOC(=O)N1CCN(Cc2nc3cc(NC(=O)C(C)C)ccc3n2C(C)C)CC1,0,-,0,0,-,-,-
Cc1c(NC(=O)c2ccc(N3CCC(C)CC3)c([N+](=O)[O-])c2)cccc1-c1nc2ccccc2o1,0,-,0,?,-,-,-
CCN(CC(=O)Nc1c(F)cccc1F)C(=O)c1cc(S(=O)(=O)N(CC)CC)ccc1N1CCCCC1,0,0,0,8.2µM,0,0,10µM
CC1=[N+](C)c2c(ccc3cccnc23)C1(C)C,?,0,0,2.1µM,0,0,2.6µM
Cc1ncoc1C(=O)NC1CCCc2c1cnn2-c1ccc(C(C)(C)C)cc1 (stereo not given),?,0,0,2.3µM,?,0,5.2µM
CCOC(=O)c1c(C)[nH]c(CCC(=O)Nc2cc(C)ccc2OC)c1C,0,-,0,-,-,-,-
CN1CCN(C(c2ccc(F)cc2)c2sc3nc(-c4ccco4)nn3c2O)CC1 (stereo not given),0,-,0,-,-,-,-
SMILES,A549 tox-1,IL-2 act,Nrf2 activator,Nrf2 inh,FLuc counter 3,A549 tox-2,Nrf2 ARE inh
Cc1nc2ccc(NS(=O)(=O)c3ccc4c(c3)OCCO4)cc2s1,0,0,0,2.9µM,0,0,6.5µM
S=C(NN=Cc1ccccn1)N(Cc1ccccn1)Cc1ccccn1,0,0,0,?,?,?,2.3µM
COc1cc(C2CC(=O)c3c([nH]c(C(=O)OCc4ccc(C)cc4)c3C)C2)cc(OC)c1OC (stereo not given),0,-,0,2.3µM,0,0,4.6µM
c1ccc(CN2CCN(c3nc4ccccc4c4ccccc34)CC2)cc1,0,0,0,0,-,-,-
O=C(C1CCCN(S(=O)(=O)c2ccc(Br)s2)C1)N1CCCCCC1 (stereo not given),0,0,0,-,-,-,-
COc1ccc(Cl)cc1NC(=O)CCc1c(C)nc2c(c1C)c(=O)n(C)c(=O)n2C,0,-,0,0,-,-,-
COc1ccc(-n2c(-c3ccc(Br)cc3)c[n+]3c2CCC3)cc1,0,0,0,4.6µM,0,0,0
Cc1ccc2nsnc2c1NC(=O)Cc1ccc(Cl)cc1,0,0,0,0,-,-,-
COc1ccc(NC(C)C(=O)Nc2cccc(S(=O)(=O)N3CCOCC3)c2)cc1OC (stereo not given),?,0,0,6.5µM,0,0,6.5µM
CCC(CC)=NNc1cccc([N+](=O)[O-])c1,0,0,0[9.22 µM],0,-,-,-
CCOc1ccc(CCNc2ncnc3onc(C)c23)cc1OCC,0,-,0,7.3µM,0,0,?
CC(=O)c1ccc(N2CCN(C(=S)Nc3ccc(Oc4ccccc4)cc3)CC2)cc1,?,0,0,6.5µM,0,0,8.2µM
CCn1c(COc2cccc(C)c2C)nnc1SCC(=O)N1CCN(c2ccc(OC)cc2)CC1,0,0,0,9.2µM,0,0,8.2µM
O=[N+]([O-])c1ccc(N/N=C/c2sc(N3CCOCC3)nc2-c2ccccc2)c(S(=O)(=O)Nc2ccc(Cl)cc2)c1,2.6µM,0,0,1.5µM,0,?,3.3µM
Cc1cc(C(=O)NC2CCCc3c2cnn3-c2ccc(C(C)(C)C)cc2)n[nH]1 (stereo not given),0,0,0,4.6µM,?,0,16µM
COc1ccc(OCc2ccc(-c3nc(C#N)c(N4CCC(C)CC4)o3)o2)cc1,0,-,0,0,-,-,-
O=C(Nc1ccc(F)cc1F)N1CCCN(c2ccc(C(F)(F)F)cn2)CC1,0,0,0,6.5µM,0,0,8.2µM
COc1cccc(Cn2ncc3c4sc(S(C)=O)cc4n(C)c3c2=O)c1 (stereo not given),0,-,-,0,-,-,-
CN(C)c1nc2c(N)ncnc2n1C1OC(CO)C(O)C1O (stereo not given),0,0,0,0,-,-,-
CCC(C)NC(=S)Nc1ccccc1 (stereo not given),0,0,0,0,-,-,-
CCOC(=O)c1sc(NC(=O)c2cc(-c3ccccc3)nc3ccccc23)c(C#N)c1C,?,0,0,4.6µM,11µM,?,6.5µM
